LmPK inhibitor: LmPK (Leishmania mexicana) enzyme inhibition | Potency, µM (top dose mostly 57.5 µM), for the others: at the highest dose activity change, negative = inhibition, actives largely listed as inhibitors | hit rate 0.37% among 290,000 | Q27686 | AID 1721 | purified LmPK, Kinase-Glo ATP luminescence, 1 h; further: potency means the concentration at half of the fitted maximal effect; on the % scale 0 is the no-effect control and ±100 the full control effect
Target sequence (Q27686 whole entry, looked up): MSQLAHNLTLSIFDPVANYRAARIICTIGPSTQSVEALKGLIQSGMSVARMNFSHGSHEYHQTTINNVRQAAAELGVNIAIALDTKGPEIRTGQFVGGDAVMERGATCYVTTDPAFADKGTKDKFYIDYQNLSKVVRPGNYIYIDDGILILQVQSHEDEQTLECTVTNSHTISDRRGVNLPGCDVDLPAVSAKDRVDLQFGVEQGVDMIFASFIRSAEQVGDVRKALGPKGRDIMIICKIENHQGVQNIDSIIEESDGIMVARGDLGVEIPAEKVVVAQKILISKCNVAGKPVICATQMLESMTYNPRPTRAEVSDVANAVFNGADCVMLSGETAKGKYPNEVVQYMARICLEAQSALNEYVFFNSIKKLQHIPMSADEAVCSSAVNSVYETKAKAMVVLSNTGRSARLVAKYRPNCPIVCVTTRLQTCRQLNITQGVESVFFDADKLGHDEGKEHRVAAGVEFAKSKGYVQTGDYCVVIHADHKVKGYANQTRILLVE
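Purified LmPK (0.1 nM) converted ADP (0.1 mM) to ATP with PEP (0.5 mM) in imidazole buffer pH 7.2 with KCl and MgCl2, 1 h at room temperature. ATP was read by Kinase-Glo luminescence; data normalized to uninhibited and no-enzyme controls.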
Shiga inhibitor: blocks Shiga toxin action in Vero cells; Vero cells, Shiga toxin protein synthesis inhibition reporter; inhibition, % at 38.7 µM; hit rate 9.2% among 290,000; AID 2315; in the data active means inhibition mostly above about 28%, no sharp cut-off; inactive means mostly below about 43%; further: 0% is about no effect
CHX counter: counter-screen hit for Shiga toxin inhibitors, cycloheximide. hit rate 12% among 300,000. cell reporter, cycloheximide protein synthesis inhibition counterscreen. max response, %; in the data active means max response mostly above about 13%, no sharp cut-off; inactive means mostly below about 14%; further: read at 38.3 µM for the half of the compounds with a filed dose; 0% is about no effect
Giardia FBPA inh: blocks Giardia fructose-bisphosphate aldolase activity. purified Giardia FBPA. Potency, µM (titrated, usually from 59.6 µM), for inactives: top-dose activity, negative = inhibition, usual class: inhibitors. A8B2U2. hit rate 0.71% among 290,000; further: potency means the concentration at half of the fitted maximal effect; on the % scale 0 is the no-effect control and ±100 the full control effect; nearly all actives have a fitted effect of over 55% in size
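40 nM FBPA preincubated 10 min at RT with compound (up to 57.5 uM final), then substrate plus GAPDH/TPI/NAD/arsenate coupling and diaphorase/resazurin added. Fluorescence read after 20 min at RT, 525/598 nm.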
RE007 growth inh: less growth of the S. pombe RE007 Vpr strain | S. pombe RE007 Vpr strain, BacTiter-Glo ATP luminescence, 24 h | Potency, µM (top dose mostly 92.2 µM), without a hit: top-dose activity change, negative = less growth, hits mostly inhibitors | hit rate 0.21% among 360,000 | AID 651644; active means well fitted falling curve with a large enough effect; inconclusive means small, poorly fitted or top-dose-only effect; inactive means no such curve, though single readings can be large or run the other way; further: potency means the concentration at half of the fitted maximal effect; on the % scale 0 is the no-effect control and ±100 the full control effect; nearly all actives have a fitted effect of over 50% in size
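Fission yeast RE007 carrying one integrated HIV-1 vpr copy, seeded at OD 0.01 in PMG+AL medium with 23 nL pinned compound. Grown 24 h at 30 degrees; viability read by BacTiter-Glo luminescence after 5 min.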
TbPYK inhibitor: T. brucei pyruvate kinase inhibition; Q57TT1; TbPYK enzyme, Kinase-Glo Plus ATP luminescence, 45 min; hit rate 0.12% among 410,000; Potency, µM (series often up to 76.8 µM), without a hit: top-dose activity, negative = inhibition, actives largely listed as inhibitors; AID 624173; further: potency means the concentration at half of the fitted maximal effect; on the % scale 0 is the no-effect control and ±100 the full control effect; nearly all actives have a fitted effect of over 50% in size
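ADP (130 uM final) triggers the TbPYK reaction after compound addition; incubation is 45 min at room temperature. Kinase-Glo Plus is then added and luminescence imaged. Normalized data are fitted to concentration-effect curves.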
Active calls of the source: *; i = inactive; ? = inconclusive; nt = not tested or not shown; [ ] = remark or other dose. The sample as a whole holds a higher share of hits than the screen did. Unless noted, the call rests on the fitted dose curve; in most records, active means well fitted curve in the direction sought with a large enough effect; inconclusive means small, poorly fitted or top-dose-only effect, or another doubt; inactive means no such curve, though single readings can be large; an effect the other way counts as inactive or inconclusive.

SMILES	LmPK inhibitor	Shiga inhibitor	CHX counter	Giardia FBPA inh	RE007 growth inh	TbPYK inhibitor
Cn1c(O)c(C=Nc2ccc(Br)cc2)sc1=O	2%	80*	45*	0%	-5%	2%
CCNC(=O)COC(=O)c1cc(-c2ccc(OC)cc2)nc2ccccc12	?	-18	1	-1%	-21%	-4%
CN1CCN(c2ccc(NC(=O)c3ccc(Cl)cc3)cn2)CC1	2%	23	42*	2%	3%	1%
Cc1ccc2nc(NC(=S)NC(=O)c3cccs3)sc2c1	4%	102*	47*	-25%	-13%	0%
C/C(CCc1ccc2c(c1)OCO2)=N\NC(=O)c1ccccc1Cl	-1%	13	24*	-6%	-6%	2%
Cn1c(=O)c2c(ncn2CC(=O)Nc2cccc(Cl)c2Cl)n(C)c1=O	nt	nt	nt	nt	nt	5%
Cc1cc2oc(=O)cc(CSc3nnc(-c4cccs4)o3)c2cc1C(C)C	0%	4	11*	-1%	2%	-3%
Cc1nc2cc(-c3ccccc3)nn2c(C)c1CCC(=O)NCc1ccco1	4%	68*	39*	-5%	-7%	0%
CC(=O)Nc1c(O)nc(SCC(=O)Nc2ccc(C(C)=O)cc2)[nH]c1=O	-6%	134*	47*	0%	9%	3%
O=C1CCC/C(=N/Nc2ccc(Cl)cc2)C1	-5%	67*	29*	?	-12%	-9%
c1ccc(-c2nnsc2-c2ncc[nH]2)cc1	1%	10	-2	2%	-10%	-1%
O=c1ncccn1[C@@H]1O[C@H](CO)[C@@H](O)[C@H]1O	nt	-7	7	0%	nt	nt
O=C(CNC(=O)c1ccccc1)N=Nc1c(O)[nH]c2ccc(Br)cc12	-8%	-6	-5	-10%	13%	-6%
CC(C)(C)c1ccc(OCCn2ccccc2=O)cc1	-4%	93*	37*	8%	24%	-1%
COc1cccc(CCNC(=O)c2cc(COc3cccc(OC)c3)on2)c1	nt	nt	nt	nt	-8%	0%
COc1ccc(COc2ncnc3ccc(Br)cc23)cc1F	2%	24	19*	-17%	4%	2%
CC(C)NC(=O)N1CC2(CCN(C(=O)c3cc(C(F)(F)F)cc(C(F)(F)F)c3)CC2)C1	nt	nt	nt	4%	nt	-3%
COc1ccccc1-c1nccc(Nc2ccc(F)cc2)n1	nt	nt	nt	2%	nt	nt
C/C(=C\c1ccccc1)C(=O)N1CCN(Cc2ccc3c(c2)OCO3)CC1	-2%	-9	-2	5%	-6%	3%
CCCC[C@@H]1C[C@H]1C(NC(=O)c1ccco1)c1ccccc1 (some centres undefined)	nt	nt	nt	5%	nt	nt
COC(=O)c1ccc(COc2ccc3c(c2)CCC3)o1	-1%	117*	54*	-1%	-5%	-3%
Nc1nnn(Cc2ccccc2)n1	-6%	-4	-1	4%	0%	4%
O=C(O)C1(C(=O)O)CCC1.[NH2-].[NH2-].[Pt+2]	nt	-10	-4	14µM*	nt	nt
CC(C)(C)c1ccc(C(=O)Nc2ccc(CN3CCS(=O)(=O)CC3)cc2)cc1	4%	36	17*	-1%	2%	2%
COc1ccc(/C(N)=N/OC(=O)c2ccc([N+](=O)[O-])c(C)c2)cc1OC	-1%	8	5	1%	-20%	-2%
SMILES	LmPK inhibitor	Shiga inhibitor	CHX counter	Giardia FBPA inh	RE007 growth inh	TbPYK inhibitor
CCN(CC)C1CCN(C(=O)c2cc(COc3ccccc3SC)on2)C1 (centres undefined)	4%	-4	0	9%	-13%	-11%
CCc1cnc2c(c1SCC(=O)c1ccc(Cl)cc1)c(=O)n(C)c(=O)n2C	nt	nt	nt	nt	nt	-24%
O=c1oc2ccc(Cl)cc2cc1-c1cn2c(n1)sc1ccccc12	nt	nt	nt	nt	nt	3%
O=C(Nc1nc(-c2cccs2)cs1)C1=COCCO1	?	68*	40*	-5%	35µM*	-31%
Cc1ccc(/C=C/C(=O)Nc2cccnc2)o1	-15%	13	10	?	-3%	28µM*
CCCCOC(=O)Nc1nnc(CC)s1	-3%	56*	43*	0%	6%	0%
Cc1ccccc1-n1sc2cc(F)ccc2c1=O	21%	41	19	?	-92%	8.9µM*

Screening data from PubChem.
